In all, about 5,500 compounds went through this assay and about 2,000 (36%) were called active. Inconclusive results (about 18%) are left out. No stated cut-off is given here; in the data, active means normalized growth mostly below about 0.91 (no sharp cut-off); inconclusive means no clear call, values can overlap the other calls; inactive means mostly above about 0.92. This is one part of the list.
Test: chemical genetic growth profiling, strain panel (AID 1159580);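 further: tested at 20 µM; growth read once vehicle control cultures reached saturation at 30 °C; 1 = growth at the plate median or of vehicle wells; lower values mean less growth of the strain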
Conditions: growth OD

Measured: normalized growth

NC1(C(=O)O)CCCC1
inactive: S. cerevisiae deletion strains, locus YJR075W, strain HOC1, hits give low values 0.997 | S. cerevisiae deletion strains, locus YKL009W, strain mrt4, hits give low values 0.993 | S. cerevisiae deletion strains, locus YKL068W, hits give low values 1 | S. cerevisiae deletion strains, locus YKL085W, strain MDH1 (second series), hits give low values 0.996 | S. cerevisiae deletion strains, locus YKL085W, strain MDH1, hits give low values 0.996 | S. cerevisiae deletion strains, locus YKL160W, strain elf1, hits give low values 1.02 | S. cerevisiae deletion strains, locus YKL190W, strain CNB1, hits give low values 1.01 | S. cerevisiae deletion strains, locus YKR001C, strain vps1, hits give low values 0.998 | S. cerevisiae deletion strains, locus YKR026C, strain gcn3, hits give low values 1.02 | S. cerevisiae deletion strains, locus YKR091W, strain srl3, hits give low values 1.01 | S. cerevisiae deletion strains, locus YLL001W, strain dnm1, hits give low values 1.03 | S. cerevisiae deletion strains, locus YLL026W, hits give low values 1.01 | S. cerevisiae deletion strains, locus YLL041C, strain sdh2, hits give low values 1.02 | S. cerevisiae deletion strains, locus YLR027C, strain aat2, hits give low values 1.02 | S. cerevisiae deletion strains, locus YLR039C, strain RIC1, hits give low values 0.971 | S. cerevisiae deletion strains, locus YLR058C, strain SHM2, hits give low values 1.01 | S. cerevisiae deletion strains, locus YLR102C, strain apc9, hits give low values 1 | S. cerevisiae deletion strains, locus YLR113W, strain HOG1, hits give low values 1.06 | S. cerevisiae deletion strains, locus YLR221C, strain rsa3, hits give low values 0.994 | S. cerevisiae deletion strains, locus YLR258W, strain gsy2, hits give low values 1.02 | S. cerevisiae deletion strains, locus YLR262C, strain YPT6 (second series), hits give low values 1.04 | S. cerevisiae deletion strains, locus YLR262C, strain YPT6, hits give low values 1.02 | S. cerevisiae deletion strains, locus YLR268W, strain sec22, hits give low values 1.01 | S. cerevisiae deletion strains, locus YLR320W, strain mms22, hits give low values 1.03 | S. cerevisiae deletion strains, locus YLR330W, strain CHS5, hits give low values 1 | S. cerevisiae deletion strains, locus YLR342W, strain FKS1 (second series), hits give low values 1 | S. cerevisiae deletion strains, locus YLR342W, strain FKS1, hits give low values 1.02 | S. cerevisiae deletion strains, locus YLR357W, strain rsc2, hits give low values 1.02 | S. cerevisiae deletion strains, locus YLR370C, strain arc18, hits give low values 1.02 | S. cerevisiae deletion strains, locus YLR371W, strain rom2, hits give low values 1 | S. cerevisiae deletion strains, locus YLR384C, strain iki3, hits give low values 1.02 | S. cerevisiae deletion strains, locus YLR418C, strain cdc73, hits give low values 0.992 | S. cerevisiae deletion strains, locus YML016C, strain PPZ1, hits give low values 1 | S. cerevisiae deletion strains, locus YML032C, strain rad52, hits give low values 0.995 | S. cerevisiae deletion strains, locus YML120C, strain ndi1, hits give low values 1.03 | S. cerevisiae deletion strains, locus YML124C, strain tub3, hits give low values 0.998 | S. cerevisiae deletion strains, locus YMR058W, strain fet3, hits give low values 1.02 | S. cerevisiae deletion strains, locus YMR078C, strain ctf18, hits give low values 0.998 | S. cerevisiae deletion strains, locus YMR125W, strain sto1, hits give low values 1.05 | S. cerevisiae deletion strains, locus YMR129W, hits give low values 1.02 | S. cerevisiae deletion strains, locus YMR205C, strain PFK2, hits give low values 1.03 | S. cerevisiae deletion strains, locus YMR223W, strain ubp8, hits give low values 1.01 | S. cerevisiae deletion strains, locus YMR231W, strain pep5, hits give low values 1.02 | S. cerevisiae deletion strains, locus YMR307W, strain GAS1, hits give low values 1.01 | S. cerevisiae deletion strains, locus YNL067W, strain RPL9B, hits give low values 1 | S. cerevisiae deletion strains, locus YNL071W, strain lat1, hits give low values 1.02 | S. cerevisiae deletion strains, locus YNL128W, strain TEP1, hits give low values 1.02 | S. cerevisiae deletion strains, locus YNL183C, strain NPR1, hits give low values 0.946 | S. cerevisiae deletion strains, locus YNL209W, strain ssb2, hits give low values 1.01 | S. cerevisiae deletion strains, locus YNL233W, strain BNI4, hits give low values 0.991 | S. cerevisiae deletion strains, locus YNL248C, strain rpa49, hits give low values 1 | S. cerevisiae deletion strains, locus YNL250W, strain rad50, hits give low values 1.02 | S. cerevisiae deletion strains, locus YNL271C, strain bni1, hits give low values 0.998 | S. cerevisiae deletion strains, locus YNL298W, strain CLA4, hits give low values 1.01 | S. cerevisiae deletion strains, locus YNL307C, strain MCK1, hits give low values 0.996 | S. cerevisiae deletion strains, locus YNL322C, strain KRE1 (second series), hits give low values 1.01 | S. cerevisiae deletion strains, locus YNL322C, strain KRE1, hits give low values 1.01 | S. cerevisiae deletion strains, locus YNR049C, strain mso1, hits give low values 1.01 | S. cerevisiae deletion strains, locus YNR052C, strain pop2, hits give low values 1.01 | S. cerevisiae deletion strains, locus YOL006C, strain TOP1, hits give low values 0.987 | S. cerevisiae deletion strains, locus YOL012C, strain htz1 0.665 | S. cerevisiae deletion strains, locus YOL147C, strain pex11, hits give low values 0.993 | S. cerevisiae deletion strains, locus YOR001W, strain rrp6, hits give low values 1.03 | S. cerevisiae deletion strains, locus YOR061W, strain CKA2, hits give low values 1.01 | S. cerevisiae deletion strains, locus YOR069W, strain VPS5, hits give low values 1.01 | S. cerevisiae deletion strains, locus YOR070C, strain gyp1, hits give low values 1.02 | S. cerevisiae deletion strains, locus YOR080W, strain dia2, hits give low values 1.02 | S. cerevisiae deletion strains, locus YOR083W, strain WHI5, hits give low values 1.03 | S. cerevisiae deletion strains, locus YOR106W, strain vam3, hits give low values 1.02 | S. cerevisiae deletion strains, locus YOR136W, strain idh2, hits give low values 0.998 | S. cerevisiae deletion strains, locus YOR144C, strain elg1, hits give low values 0.997 | S. cerevisiae deletion strains, locus YOR184W, strain ser1, hits give low values 0.996 | S. cerevisiae deletion strains, locus YOR231W, strain MKK1, hits give low values 1.04 | S. cerevisiae deletion strains, locus YOR265W, strain rbl2, hits give low values 1.01 | S. cerevisiae deletion strains, locus YOR270C, strain vph1, hits give low values 1.07 | S. cerevisiae deletion strains, locus YOR290C, strain snf2, hits give low values 1.02 | S. cerevisiae deletion strains, locus YOR316C, strain cot1, hits give low values 1 | S. cerevisiae deletion strains, locus YPL051W, strain arl3, hits give low values 1.03 | S. cerevisiae deletion strains, locus YPL055C, strain LGE1, hits give low values 1.03 | S. cerevisiae deletion strains, locus YPL078C, strain atp4, hits give low values 1.04 | S. cerevisiae deletion strains, locus YPL106C, strain sse1, hits give low values 1.02 | S. cerevisiae deletion strains, locus YPL240C, strain hsp82, hits give low values 1.01 | S. cerevisiae deletion strains, locus YPL256C, strain CLN2, hits give low values 1.04 | S. cerevisiae deletion strains, locus YPR119W, strain clb2, hits give low values 0.998 | S. cerevisiae deletion strains, locus YPR141C, strain kar3, hits give low values 0.991 | S. cerevisiae deletion strains, locus YPR163C, strain tif3, hits give low values 1 | S. cerevisiae deletion strains, locus YPR167C, strain met16, hits give low values 0.992 | S. cerevisiae deletion strains, strain wtn01, hits give low values 0.994 | S. cerevisiae strains, strain wild type, hits give low values 1.01

From PubChem BioAssay AID1159580 (chemical genetic matrix, 2015)
